Assay results: PubChem BioAssay (NCATS)
Records with an inconclusive call do not appear. Active and inactive are the calls of the source. The call rests on the fitted dose curve; in most records, active means well fitted curve in the direction sought with a large enough effect; inconclusive means small, poorly fitted or top-dose-only effect, or another doubt; inactive means no such curve, though single readings can be large; an effect the other way counts as inactive or inconclusive. Where a SMILES comes first, the peptide text is derived from it. [ ]: non-standard residue; d: D form. ξ: configuration not given here. ξPhe(βξ-Me) = CC(c1ccccc1)C(N)C(=O)O; GABA = NCCCC(=O)O

Tests used:
OV90 = experiment: Primary qHTS to identify gynecologic anti-cancer compounds using libraries of approved drugs and bioactive compounds (AID 1345084); conditions: Gynecologic cancer cell panel viability, ATPlite luminescence, 48 h; series mostly up to 57.5 µM; further: nearly all actives have a fitted effect of over 55% in size; further: potency means the concentration at half of the fitted maximal effect
Method in brief: (§1)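 Cells, 1,000 per well, plated 16 h, then exposed 48 h at 37 C to compounds. Viability by ATPlite luminescence after 15 min at room temperature.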

PA-1 = experiment: as above; conditions: Gynecologic cancer cell panel viability, ATPlite luminescence, 48 h; series mostly up to 57.5 µM
Method in brief: as §1

SKOV3 = experiment: as above; conditions: Gynecologic cancer cell panel viability, ATPlite luminescence, 48 h; series mostly up to 57.5 µM
Method in brief: as §1

Tov-21-G = experiment: as above; conditions: Gynecologic cancer cell panel viability, ATPlite luminescence, 48 h; series mostly up to 57.5 µM
Method in brief: as §1

Tov112D = experiment: as above; conditions: Gynecologic cancer cell panel viability, ATPlite luminescence, 48 h; series mostly up to 57.5 µM
Method in brief: as §1

[1] = qHTS assay to identify inhibitors of the type 1 interferon - major histocompatibility complex class I in skeletal muscle: Counter screen cell viability and HiBit confirmation (AID 1347412); conditions: iHSKM muscle cells + IFN-b, HiBiT or CellTiter-Glo, 24 h; Viability; at 45.9 µM (top of the series); further: nearly all actives have a fitted effect of over 60% in size
Method in brief: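 Human myoblast knock-in line, 4.0 ng/ml IFN-beta stimulation, 24 h compound treatment. Endpoints: HiBiT lytic luminescence (HLA-B level) and CellTiter Glo (ATP). Dosing 12 concentrations, 3-fold steps, 46 uM highest final.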
On the % scale 0 is the no-effect control and ±100 the full control effect.

CC1(C)CCCC2(C)C=C(C(=O)O)C(O)CC12 (stereo unspecified)
inactive: Potency (OV90) | Potency (PA-1) | Potency (SKOV3) | Potency (Tov-21-G) | Potency (Tov112D)

COc1ccc(Cl)c(Nc2nc3ccccc3nc2NS(=O)(=O)c2cccc(NC(=O)C(C)(C)N)c2)c1
inactive: Potency (OV90) | Potency (PA-1) | Potency (SKOV3) | Potency (Tov-21-G) | Potency (Tov112D)

O=C1C=CC(O)(/C=C/C(=O)OC[C@H]2O[C@@H](Oc3ccc(O)cc3)[C@H](O)[C@@H](O)[C@@H]2O)C=C1
inactive: Potency (OV90) | Potency (PA-1) | Potency (SKOV3) | Potency (Tov-21-G) | Potency (Tov112D)

C=C(C(=O)O)C1CC(O)C2(C)CCCC(=C)C2C1 (stereo unspecified)
inactive: Potency (OV90) | Potency (PA-1) | Potency (SKOV3) | Potency (Tov-21-G) | Potency (Tov112D)

CC(C)=CCC/C(C)=C/CCC1(C)Oc2c(c(O)cc3c2CN(C(CCC(=O)O)C(=O)O)C3=O)CC1O (stereo unspecified)
inactive: Potency (OV90) | Potency (PA-1) | Potency (SKOV3) | Potency (Tov-21-G) | Potency (Tov112D)

COc1cc(/C=C/C=O)cc(OC)c1O[C@@H]1O[C@H](CO)[C@@H](O)[C@H](O)[C@H]1O
inactive: Potency (OV90) | Potency (PA-1) | Potency (SKOV3) | Potency (Tov-21-G) | Potency (Tov112D)

C/C=C(\C)C(=O)OCC1OC(OC2OC(COC(=O)/C(C)=C/C)C(OC3OC(CO)C(OC(=O)/C(C)=C/C)C(OC(=O)/C(C)=C/C)C3O)C(O)C2O)C(O)C(O)C1OC1OC(CO)C(OC(=O)/C(C)=C/C)C(OC(=O)/C(C)=C/C)C1O (stereo unspecified)
inactive: activity change, negative = cytotoxicity (OV90) -3.76% [at 11.6 µM] | activity change, negative = cytotoxicity (PA-1) 0.651% [at 11.6 µM] | activity change, negative = cytotoxicity (SKOV3) -11.6% [at 11.6 µM] | activity change, negative = cytotoxicity (Tov-21-G) 9.19% [at 11.6 µM] | activity change, negative = cytotoxicity (Tov112D) -1.35% [at 11.6 µM]

CC(=O)O[C@H]1CC[C@H](C)[C@@]2(C)[C@H](OC(C)=O)c3c(C)coc3C(=O)[C@H]12
inactive: Potency (OV90) | Potency (PA-1) | Potency (SKOV3) | Potency (Tov-21-G) | Potency (Tov112D)

CC1CC2OC3(OC2C(C)(C)O)C1C1(C)CCC24CC25CCC(O[C@@H]2OC[C@@H](O)[C@H](O)[C@H]2O)C(C)(C)C5CC=C4C1(C)C3O (stereo partly specified)
inactive: Potency (OV90) | Potency (PA-1) | Potency (SKOV3) | Potency (Tov-21-G) | Potency (Tov112D)

CC1NC(=O)CCCNC(=O)C(Cc2c[nH]c3ccccc23)NC(=O)C(C)NC(=O)C(C(C)C)NC(=O)C(C(C)c2ccccc2)NC(=O)C(C(C)C)NC1=O (stereo not drawn) (cyclo([GABA]AV[ξPhe(βξ-Me)]VAW); configuration not given here)
inactive: Potency (OV90) | Potency (PA-1) | Potency (SKOV3) | Potency (Tov-21-G) | Potency (Tov112D)

C[C@H]1CC[C@@H]2N(C1)C[C@@H]1[C@H]([C@@H](O)[C@H](O)[C@]3(O)[C@H]1C[C@@]14OC5(O)[C@@H](C[C@@H](O)[C@@H]31)[C@]4(C)CC[C@@H]5O)[C@]2(C)O
inactive: Potency (OV90) | Potency (PA-1) | Potency (SKOV3) | Potency (Tov-21-G) | Potency (Tov112D)

CC1=C(COC2OC(CO)C(O)C(O)C2O)C(C(CO)C(=O)O)CC1 (stereo unspecified)
inactive: Potency (OV90) | Potency (PA-1) | Potency (SKOV3) | Potency (Tov-21-G) | Potency (Tov112D)

COc1ccc(C(O)C(C)OC2OC(CO)C(O)C(O)C2O)cc1 (stereo unspecified)
inactive: Potency (OV90) | Potency (PA-1) | Potency (SKOV3) | Potency (Tov-21-G) | Potency (Tov112D)

O=C(O)c1ccc(OC2OC(CO)C(O)C(O)C2O)cc1 (stereo unspecified)
inactive: Potency (OV90) | Potency (PA-1) | Potency (SKOV3) | Potency (Tov-21-G) | Potency (Tov112D)

C/C=C(/COC(=O)/C(C)=C/C)C(=O)OC(CC)c1ccc(OC)c(OC)c1 (stereo unspecified)
inactive: Potency (OV90) | Potency (PA-1) | Potency (SKOV3) | Potency (Tov-21-G) | Potency (Tov112D)

Cc1cc(OCc2nnc(SC3CCCC3)n2-c2cccnc2)ccc1-c1ccc(S(C)(=O)=O)cc1
inactive: activity change, negative = inhibition [1] -25.3%
active: Potency (OV90) 1.78 µM | Potency (PA-1) 12.6 µM | Potency (SKOV3) 0.794 µM | Potency (Tov-21-G) 28.2 µM | Potency (Tov112D) 31.6 µM

CN(C)C(=O)NC1CCC(CCN2CCN(c3cccc(Cl)c3Cl)CC2)CC1 (stereo unspecified)
inactive: activity change, negative = cytotoxicity (OV90) 0.264% [at 11.6 µM] | activity change, negative = cytotoxicity (PA-1) 1.34% [at 11.6 µM] | activity change, negative = cytotoxicity (SKOV3) 0.966% [at 11.6 µM] | activity change, negative = cytotoxicity (Tov-21-G) 4.37% [at 11.6 µM] | activity change, negative = cytotoxicity (Tov112D) 2.02% [at 11.6 µM]

CC(=O)OC1CC2(C)C3=CCC4(C)C5C(O)C(O)C(C(C)C)C5(C)CCC4(C)C3CCC2C(C)(C)C1OC1OC(CO)C(O)C(O)C1O (stereo unspecified)
inactive: Potency (OV90) | Potency (PA-1) | Potency (SKOV3) | Potency (Tov-21-G) | Potency (Tov112D)

O=C(O)/C=C/c1cc2c(cc1O[C@@H]1O[C@H](CO)[C@@H](O)[C@H](O)[C@H]1O)OCO2
inactive: Potency (OV90) | Potency (PA-1) | Potency (SKOV3) | Potency (Tov-21-G) | Potency (Tov112D)

C=C(C)[C@@H]1CC[C@]2(C)CC[C@]3(C)[C@H](CC[C@@H]4[C@@]5(C)CC[C@@H](O)C(C)(C)[C@@H]5CC[C@]43C)[C@@H]12
inactive: Potency (OV90) | Potency (PA-1) | Potency (SKOV3) | Potency (Tov-21-G) | Potency (Tov112D)
